Screens from PubChem BioAssay.
A selection: hits, their analogues and other compounds. The true share with any hit is near 1.4%.
PrPC TRFRET: inhibitors of human cell surface prion protein PrPC, primary screen, cell-based, TR-FRET. inhibition, % at 13.8 µM. hit rate 0.43% among 370,000. TR-FRET read-out. Major prion protein (Homo sapiens), P04156. AID 720596, 2013; in the data active = inhibition above about 24%; also: 0% = median of the test wells and 100% = reference compound wells
Sa RN4220 lethal: growth inhibition of S. aureus RN4220, primary screen, OD600 | 16 h | AID 1259311, 2017 | hit rate 0.33% among 330,000 | inhibition, % (no concentration beside the values); in the data active = inhibition above about 85%;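 also: plate controls were untreated cells for no effect and reference antibiotic for full effect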
BJeLR viability: MLPCN primary cell-based screen for lethality selective to Ras in HRASV12 cells; BJeLR (HRASV12) viability, CellTiter-Glo ATP luminescence, 48 h; AID 1554, 2009; inhibition, % (test concentration not listed); hit rate 0.17% among 300,000; in the data active = inhibition above about 50%
3CLpro inhibitor: SARS-CoV 3CLpro protease inhibitors, primary screen, biochemical, quenched FRET; Replicase polyprotein 1ab (Severe acute respiratory syndrome coronavirus), P0C6X7; recombinant SARS-CoV 3CLpro, quenched FRET peptide cleavage; inhibition, % at 6 µM; hit rate 0.14% among 290,000; AID 1706, 2009; in the data active = inhibition above about 12%
Sa ugtP lethal: growth inhibition of ugtP-null S. aureus, primary screen, RN4220 ugtP deletion, OD600; hit rate 0.54% among 330,000; 16 h; AID 1259309, 2017; growth inhibition, % (no concentration beside the values); in the data active = growth inhibition above about 68%;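 also: plate controls were untreated wells for no effect and antibiotic for full effect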
VHR inh abs: VHR1 phosphatase inhibitors, primary screen, biochemical, absorbance, uHTS | AID 1654, 2009 | recombinant VHR phosphatase, pNPP absorbance | hit rate 0.52% among 290,000 | inhibition, % at 13.3 µM; in the data active = inhibition above about 50%
Target sequence (P51452 whole entry, looked up): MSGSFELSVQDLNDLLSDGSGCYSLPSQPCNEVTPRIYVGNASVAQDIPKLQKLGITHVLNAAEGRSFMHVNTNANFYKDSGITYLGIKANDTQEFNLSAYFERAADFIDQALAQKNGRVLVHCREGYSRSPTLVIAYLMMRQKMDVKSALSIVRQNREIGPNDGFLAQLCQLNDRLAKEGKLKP
An asterisk follows results filed as active; . = no result given.

SMILES	PrPC TRFRET	Sa RN4220 lethal	BJeLR viability	3CLpro inhibitor	Sa ugtP lethal	VHR inh abs
COC(=O)C(Cc1ccccc1)N(C)S(=O)(=O)c1cccc(S(=O)(=O)N(C)C(Cc2ccccc2)C(=O)OC)c1 (centres undefined)	.	3	.	.	-4	.
CCn1c(-c2ccccc2)c(C(=O)CCl)c2ccccc21	0	97*	2	4	99*	18
O=S(=O)(NCCc1cn2ccccc2n1)c1ccc(-c2ccccc2)cc1	-2	5	2	4	9	57*
CCC(=NNC(=O)c1ccccc1O)c1c(C)[nH]n(-c2ccccc2)c1=O	.	93*	.	.	98*	.
O=C(NN=Cc1ccccc1)c1[nH]c2ccc(Br)cc2c1-c1ccccc1	.	-3	.	.	-14	.
O=C(Cc1ccc(Cl)cc1)NCCCn1ccnc1	-4	3	1	5	-7	-2
NC(Cc1ccccc1)C(=O)N1CCOCC1 (centres undefined)	.	2	.	.	0	.
CC[n+]1c(/C=C2\Sc3ccccc3N2C)ccc2cccc(C)c21	-21	100*	35	-20	101*	7
COc1ccc([N+](=O)[O-])cc1NC(=O)Cn1ccsc1=N	-21	1	-9	2	8	51*
CCN(CC)c1ccc(/C=N/Nc2nc(C)cc(=O)[nH]2)c(O)c1	0	.	67*	-6	.	-10
COc1cccc(N(C(=O)CCl)C(C(=O)NCCc2ccccc2)c2cccs2)c1 (centres undefined)	-12	3	72*	1	-1	12
O=C(Nc1nc(-c2ccc(Cl)s2)cs1)c1cccs1	-3	54	1	4	99*	27
CCN1/C(=C/C=C/C=C/c2sc3ccccc3[n+]2CC)Sc2ccccc21	.	.	69*	0	.	-7
CC(=O)N1CCN(c2cc3c(cc2F)c(=O)c(C(=O)O)cn3C2CC2)CC1	1	98*	-2	1	99*	41
COc1cc(OC)c(C2=NOC(C(=O)NCc3cccs3)C2)cc1Cl (centres undefined)	4	3	63*	-3	16	6
C[C@]1(C(=O)NCCCNc2ncc(C(F)(F)F)cc2Cl)C=CC(Cc2ccccc2)N1C(=O)c1ccccc1 (some centres undefined)	.	5	.	.	0	.
O=C(Cc1ccc(Cl)c(Cl)c1)N/N=C/c1cccnc1	-2	.	0	-5	.	57*
CCCCC(=O)NC(=S)Nc1ccc(S(=O)(=O)N2CCCC2)cc1	7	5	0	2	94*	-12
CCN(CC)c1ccc(/C=N/Nc2ccc(C)cc2)c(O)c1	25*	.	.	2	.	8
NC(=O)C1CCN(C(=O)c2cc(-c3ccc(Cl)cc3)nc3ccccc23)CC1	-10	-1	.	.	4	.
O=C(NC1CC=CCC(CC(=O)N(CCO)Cc2ccccc2)C(=O)NCC(c2ccccc2)OC1=O)OCC1c2ccccc2-c2ccccc21 (centres undefined)	.	-4	.	.	8	.
CSc1ccc(CNCc2ccc3c(c2)OCO3)cc1	-4	0	3	4	-3	55*
O=C(N/N=C/c1ccc([N+](=O)[O-])o1)c1ccc2c(c1)OCO2	-37	.	-2	-3	.	14
N#CC(=NNc1ccc(Cl)cc1)C(N)=S	.	81	.	.	88*	.
CC(=O)N1c2ccc(S(=O)(=O)N3CCCCC3)cc2CC1C(=O)NCc1ccccc1C (centres undefined)	-1	1	0	-4	7	52*
SMILES	PrPC TRFRET	Sa RN4220 lethal	BJeLR viability	3CLpro inhibitor	Sa ugtP lethal	VHR inh abs
CCOC(=O)C1C2COc3ccccc3C2N2C(=O)c3c(C)cc(C)cc3NC(=O)[C@@]12C (some centres undefined)	.	3	.	.	-13	.
CCOC(=O)c1oc2ccc(CNC3CCCCC3)c(Cl)c2c1C	-3	-2	4	-4	82*	13
COc1cc(CN2CCN(Cc3ccc4cc(F)ccc4n3)CC2CCO)cc(OC)c1 (centres undefined)	-14	4	-12	-7	-7	-29
N#Cc1ccccc1NC(=O)COC(=O)c1ccc(F)cc1F	5	1	1	1	14	53*
Brc1ccc(-c2csc(NNC3=NCCCCC3)n2)cc1	0	-3	10	5	-44	10
Cc1ccc(NC(=O)Cn2ncc3c([nH]c4ccccc43)c2=O)cc1Cl	5	8	-1	0	1	58*
CCOc1ccccc1CNC(=O)C1Cc2cc(S(=O)(=O)N3CCCCC3)ccc2N1C(C)=O (centres undefined)	2	0	-7	-3	-3	18
Cc1ccc(CS/C(Nc2ccccc2C)=C(\C#N)C(N)=O)c(C)c1	8	2	1	5	95*	7
Nc1c(-c2ccccc2)nc(Cl)nc1-c1ccccc1	-26	2	7	1	8	15
COc1ccc(OC)c(CNC(=O)C2CCCN(S(=O)(=O)N3CCC(C)CC3)C2)c1 (centres undefined)	1	-1	-2	3	1	4
O=C1C=C(NCc2ccccc2)c2ccccc2C1=O	-6	92*	1	4	92*	-13
COC(=O)C1C[C@@]2(O)C(O)C(O)C(O)CC2N1Cc1cccc2ccccc12 (some centres undefined)	.	2	.	.	3	.
C#Cc1ccc(C2C=C(C(=O)N3CCN(Cc4ccc5c(c4)OCO5)CC3)OC(OCc3ccc(CO)cc3)C2)cc1 (centres undefined)	.	33	.	.	7	.
O=C(c1ccco1)N(Cc1cccc([N+](=O)[O-])c1)c1ccc(Br)cc1	8	5	-4	5	33	1
COc1cc2c(cc1OC)C(Cc1ccc(O)cc1)NCC2 (centres undefined)	1	10	-2	-3	2	0
O=C(Nc1nnc(C2CC2)o1)c1ccc(S(=O)(=O)N2CCCc3ccccc32)cc1	3	89*	6	.	94*	25
CSc1nc2ccc3nc(NC(=O)c4ccc(Cl)s4)sc3c2s1	.	3	6	-3	2	53*
Cc1cc(C)cc(NC(=O)c2cc(C)nc3ccccc23)c1	-5	2	0	-4	1	59*
COc1ccccc1NC(=O)C1CCCN1S(=O)(=O)c1cccc2nsnc12 (centres undefined)	.	7	0	-2	12	2
